Reference: PubChem BioAssay AID1259415 (National Center for Advancing Translational Sciences (NCATS), 2018)
Screen size: about 410,000 compounds; about 18,000 (4.4%) were called active. Inconclusive results (about 7%) are left out. The full list was thinned out, with actives kept by preference. A number with no mark means an inactive call. No stated cut-off is given here; in the data, active means activity change below about -60%; inconclusive means no clear call, values can overlap the other calls; inactive means above about -39%.

Test: qHTS Assay for inhibitors of the human cytomegalovirus (HCMV)
Details: HFF cells, HCMV-luciferase reporter, 72 h; at 57.5 µM; stronger effect = lower value
Method in brief: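 Two-dose cell screen: HFF monolayers treated with compounds and infected with luciferase-expressing HCMV at 1 PFU/cell, 72 h at 37C, then lysed for luciferase measurement.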
On the % scale 0 is the no-effect control and ±100 the full control effect.

SMILES	activity change, negative = inhibition
COc1ccc(NC(=O)CCNS(=O)(=O)c2ccc3c(c2)CCCC(=O)N3)cc1Cl	-20.5%
Cc1ccc(-c2nnc(SCC(=O)NCc3ccccc3)nc2-c2ccc(C)cc2)cc1	-16.5%
NC(c1csc(NC(=O)Nc2ccccc2Oc2ccccc2)n1)c1ccccc1Cl (stereo unspecified)	-24.7%
O=C(Cn1cnc2ccccc2c1=O)NNC(=O)c1ccccc1F	-0.88%
CN(C(=O)CSc1nc2ccccc2n1Cc1ccccc1C#N)c1ccccc1	-3.45%
CCN(CCCNC(=O)CSc1cc(=O)n(C)c2cc(Cl)ccc12)c1cccc(C)c1	1.12%
CCN(CC)c1ccc(NC(=O)CN2CCN(c3ccccn3)CC2)cc1	28.5%
Cc1cccc(Cn2cccc(C(=O)Nc3ccc4c(c3)OCCO4)c2=O)c1	-12.1%
COc1c(Cl)cc(C(=O)N(Cc2ccccc2F)C2CCS(=O)(=O)C2)cc1Cl (stereo unspecified)	-5.18%
Cn1cnnc1Sc1ccc(CN2CCN(C3CCCC3)C(CCO)C2)o1 (stereo unspecified)	-68.7% (active)
COc1ccc(-c2cc(-c3ccccc3)nc3c2COc2ccc(Cl)cc2-3)cc1	9.57%
CCOCCCNC(=O)c1c(NC(=O)Cc2coc3c(C)c(C)ccc23)sc2c1CCC2	-19.7%
CCOc1ccc(N(CC)C(=O)c2cc3c(=O)oc4ccccc4c3s2)cc1	5.06%
O=C(Nc1ccc(Cl)cc1C(=O)c1ccccc1)c1cc(Cl)cc(Cl)c1	5.04%
Cc1cc(NC(=O)/C=C/C(=O)N(CC(=O)NC2CCCC2)c2ccc(F)cc2)no1	29.1%
Cc1cc2cc3n(c2nn1)N=C(Cl)CC3	-74.2% (active)
COC(=O)CCCCCN1C(=O)NC(c2ccc(-c3ccccc3)cc2)C(C(=O)OCc2ccccc2)=C1C (stereo unspecified)	19.6%
CC1(C(=O)NCC2CCOCC2)Cc2c(-c3cccc(C(N)=O)c3)ccnc2O1 (stereo unspecified)	28.9%
CCc1cnc2c(c1SCC(=O)N1CCC(C)CC1)c(=O)n(C)c(=O)n2C	-18.2%

SMILES	activity change, negative = inhibition
Cc1cccc(NC(=O)CSc2nc(-c3ccco3)cc(C(F)(F)F)n2)c1C	1.83%
CCOC(=O)[C@]12Cc3ccccc3[C@H]1N(C1CCCCC1)C(=O)c1cc(OC)ccc12	-101% (active)
CN1OC[C@@H]2CN(C(=O)C(C)(C)C)[C@H](c3ccc(-n4ccnc4)cc3)C[C@@H]21	22.3%
CN(C1CCS(=O)(=O)C1)S(=O)(=O)c1ccc2ccccc2c1 (stereo unspecified)	-24.3%
O=C(NCCc1ccccc1)c1ccc2c(c1)N(Cc1ccccc1)C(=O)c1ccccc1S2(=O)=O	3.01%
O=C(NCCc1ccc(Cl)cc1)c1ccc2nc(CCc3ccccc3)oc2c1	44.3%
CCOc1ccc(N(CC)S(=O)(=O)N2CCCC(C(=O)Nc3ccc(C(C)=O)cc3)C2)cc1 (stereo unspecified)	11.4%
S=C(NN=Cc1ccccn1)Nc1ccccn1	279%
CC(=O)N1C[C@@H](CO)[C@@H](N(C)C(=O)c2ccco2)C[C@H]1c1ccccc1	-4.23%
O=C1CSC2(C(=O)N(Cc3ccccc3)c3ccccc32)N1c1cccc(F)c1 (stereo unspecified)	-27.5%
C=CCSc1nsc(NC(=O)Nc2cccc(C(C)=O)c2)n1	-101% (active)
Cc1ccccc1-n1c(C)cc(/C=N/NC(=O)c2ccc(CN3CCOCC3)cc2)c1C	-25.2%
CCOC(=O)c1ccc(NC(=O)C2CC(=O)N(c3ccc(C(C)C)cc3)C2)cc1 (stereo unspecified)	46.5%
CCCN(CCC)c1c([N+](=O)[O-])c(=O)oc2ccccc12	-7.74%
O=C(NCc1ccco1)c1cccc(-c2ccc3nncn3c2)c1	15.7%
O=C(CSc1oc(-c2ccccc2)nc1S(=O)(=O)c1ccc(Br)cc1)NC1CCCCC1	14%
CCCCN(CC)CCCNC(=O)c1nn(C)c2c1CSc1ccccc1-2	-32.8%
CSc1nc(-c2ccccc2Cl)nc2c1Cc1c(CO)cnc(C)c1O2	9.54%
CC1CCCN(Cc2c(O)ccc3c(=O)c(Oc4ccc(C(C)(C)C)cc4)c(C(F)(F)F)oc23)C1 (stereo unspecified)	-38.5%

SMILES	activity change, negative = inhibition
COc1ccc(N2CCN(C(=O)CSCc3nc(-c4ccccc4Cl)oc3C)CC2)cc1	-81.2% (active)
Cc1c(Cl)c([N+](=O)[O-])nn1CC(=O)NCC1CCCO1 (stereo unspecified)	35.2%
COc1ccccc1-c1ccnc2[nH]n(-c3ccccc3)c(=O)c12	-8.55%
O=C(CCc1nc(CN2CCN(S(=O)(=O)c3ccc(Br)cc3)CC2)no1)N1CCCCC1	20.2%
COc1ccc(OCCn2cc(C(=O)C3CCCCC3)c3ccccc32)cc1	-16.3%
COc1ccccc1OCC(=O)Nc1nnc2n1CCS2	1.36%
CCC(=C/c1sc2ccc3ccccc3c2[n+]1C)/C=C1\Sc2ccc3ccccc3c2N1C	-100% (active)
CCCNC(=O)c1ccc(N2CCC3(CC2)CC(c2ccc(Cl)cc2)=NO3)c([N+](=O)[O-])c1	-72.5% (active)
COCCn1c(C)cc(C(=O)CSc2nc3ccccc3c(=O)n2C(C)COC)c1C (stereo unspecified)	-66% (active)
Cc1ccccc1CN1C[C@@H]2C[C@@H](c3cn(C)nc3-c3ccccc3)N3CCC[C@@]23C1=O	32.8%
Clc1cccc(Cl)c1Cl	-15.9%
CC(C)N(Cc1ccccc1)C(=O)COC(=O)c1ccccc1SCC(=O)N1CCCC1	-8.52%
COc1cccc(CNn2cn[nH]c2=S)c1OCc1ccccc1	-23.6%
O=C(Nc1cc(-c2nc3ccccc3o2)ccc1Cl)c1cc([N+](=O)[O-])ccc1N1CCOCC1	17.1%
Cc1ccc(OCc2n[nH]c(=S)n2-c2ccccc2)cc1	-60.4% (active)
Cc1ccc2nc3c(cc(C(=O)NC4CCCCC4)c(=N)n3C(C)C)c(=O)n2c1	-12.2%
O=C(N/N=C/c1cccnc1)c1cc2ccccc2cc1O	-98% (active)
O=C(CCc1nnc2ccc(NCCCN3CCCC3=O)nn12)NCc1ccccc1Cl	0% (active)
